Test results from paper PMC7819943, “Rice protein-binding microarrays: a tool to detect cis-acting elements near promoter regions in rice”.
Over roughly 68,000 sequences, “fluorescence intensity (a.u.)” has its median near 9,100; the highest 2% begin near 16,000. The full list was thinned out, with the highest values kept by preference.

The sequences below were run against OsWRKY34 (Oryza sativa, UniProt Q0JBA9 1-250) (assay: protein-binding microarray (RPBM); PBS, 2% BSA, 51.3 ng/ul salmon testes DNA, 50 uM zinc acetate, 200 nM TF, 25 C, 1 h; high values mean tight binding). Details: protein: recombinant; tags: N-terminal polyhistidine and DsRed monomer fusion (pET32a); label: CyDye5-dUTP incorporated in the synthesized complementary strand; 3' TTTTT single-stranded linker to array surface; dsDNA, one strand shown.
In short: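 An Axon 4000B scanner gave the binding signal as per-feature fluorescence intensity in arbitrary units. This followed washing of a custom Agilent array that had been incubated for 1 h at 25 °C with 200 nM protein in PBS, 2% BSA, salmon testes DNA and 50 µM zinc acetate. The proteins were transcription factors fused at the N-terminus to polyhistidine and DsRed, expressed in E. coli BL21-CodonPlus and purified on Ni–NTA.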

Chain of OsWRKY34 (Q0JBA9 entry or part of it): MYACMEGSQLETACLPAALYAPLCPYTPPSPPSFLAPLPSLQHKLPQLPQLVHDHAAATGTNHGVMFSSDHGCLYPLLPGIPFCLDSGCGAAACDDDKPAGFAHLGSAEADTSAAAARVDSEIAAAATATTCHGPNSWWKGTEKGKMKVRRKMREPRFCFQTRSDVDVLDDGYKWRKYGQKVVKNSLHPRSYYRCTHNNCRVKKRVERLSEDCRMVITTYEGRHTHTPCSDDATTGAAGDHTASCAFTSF

Sequence | binding signal
TGGATGGCCTTTTGTCTCTTTGTATATTATATATTTAGTTCGGAGTCACCTAGTGCAG | 8260 fluorescence intensity (a.u.)
ATTATTGTTGTACAGTTCTTGCCTACAGTTCGGTTTTTCTCGGAGTCACCTAGTGCAG | 19700 fluorescence intensity (a.u.)
CGCGGGAATCGGCCGGCGACGTGGGGAGGTGGGGAGGAGACGGAGTCACCTAGTGCAG | 8900 fluorescence intensity (a.u.)
GGCGCCGTCGTCTTCTTTCCCACGCCGCCGCCGCCGTCAACGGAGTCACCTAGTGCAG | 8600 fluorescence intensity (a.u.)
GCTTTTCTCTTCCTTTTCGCTCGCTCTCAAGGCCCATAACCGGAGTCACCTAGTGCAG | 9530 fluorescence intensity (a.u.)
TCTTCGTATAAAAAGTATGACGCCGTTGACTTTTCATATACGGAGTCACCTAGTGCAG | 14500 fluorescence intensity (a.u.)
CTAGATTTTTTGGTGACATTTTTTAGTTGGTGTGCACGTGCGGAGTCACCTAGTGCAG | 10200 fluorescence intensity (a.u.)
GGAGGAGGCTGGTAGGGGAGGCGGGAGTCCGGCGGCGAGGCGGAGTCACCTAGTGCAG | 8640 fluorescence intensity (a.u.)
CCACCGGCGGGCCCCACCATCTTGACTCCTCTCTGTGATCCGGAGTCACCTAGTGCAG | 8610 fluorescence intensity (a.u.)
TTTATTAAACCTAGTTAATCCATTGTTAGCAAATATTTAACGGAGTCACCTAGTGCAG | 23300 fluorescence intensity (a.u.)
AGTACTCCCTCCGTTTCTAAATATTTGACACCGTTGACTTCGGAGTCACCTAGTGCAG | 12700 fluorescence intensity (a.u.)
CCTCGTACGTGTTGGTGTTGCCAAGCCCAAGCCAGTAGTACGGAGTCACCTAGTGCAG | 8990 fluorescence intensity (a.u.)
AGTAAGAGATCTCAAATTGATATGGGTTCTTGTTTTATATCGGAGTCACCTAGTGCAG | 8150 fluorescence intensity (a.u.)
TACATTGTTAGTACTGTTTGGTGTAACTATTTTTTTATAACGGAGTCACCTAGTGCAG | 8180 fluorescence intensity (a.u.)
AATATTTCATCAGTTTCTAAATTTTTGACGCCGTTGACTTCGGAGTCACCTAGTGCAG | 10200 fluorescence intensity (a.u.)
GCGAGTGAGGAGGGGCGGCGCGCGGTGGCCGGCGGGTGAGCGGAGTCACCTAGTGCAG | 8070 fluorescence intensity (a.u.)
GCACCCACAGTTCCATGAGACACATAGAAGTTTTACACAACGGAGTCACCTAGTGCAG | 10600 fluorescence intensity (a.u.)
CTGACCACCAACAGGGTCACTGTCGCGTTTGCTCGATACTCGGAGTCACCTAGTGCAG | 9920 fluorescence intensity (a.u.)
AAATATTTGACGCCGTTGACTTTCTTAAACATGTTTAACTCGGAGTCACCTAGTGCAG | 15700 fluorescence intensity (a.u.)
TCTTTCCTGTTTCCGCTTGGTTTTCCGGTGTTTATTTTGTCGGAGTCACCTAGTGCAG | 14200 fluorescence intensity (a.u.)
GGGCGTGTGGTTGAGAACTTGATTGGGATGATGATGAGACCGGAGTCACCTAGTGCAG | 10400 fluorescence intensity (a.u.)

Sequence | binding signal
ACTTGTCCTTGATCCTGCCCCACTTCGGATTGTCAATCGACGGAGTCACCTAGTGCAG | 8730 fluorescence intensity (a.u.)
TTTTAAGTATAATTTCTCTATAATTTGACAATGTGGTGCTCGGAGTCACCTAGTGCAG | 8550 fluorescence intensity (a.u.)
ACGCCGTTAACTTTTTATCCAATGTTTGACCATTCGTCTTCGGAGTCACCTAGTGCAG | 13000 fluorescence intensity (a.u.)
TAGGGGTTAGTGTGCGAGCATGTGCTGTGTAATTTTTTAACGGAGTCACCTAGTGCAG | 10600 fluorescence intensity (a.u.)
AAGGTGGTGGGGCAGGTGGAGCGGGTGGTCGGGGCGACGCCGGAGTCACCTAGTGCAG | 11300 fluorescence intensity (a.u.)
GGCCGAGCAGGTCTCCCGCGCCTTCGACATCCCTCTGCCACGGAGTCACCTAGTGCAG | 8600 fluorescence intensity (a.u.)
CTCACTTGCATCTTTCCAATATCTTAGTCATTCATTAATACGGAGTCACCTAGTGCAG | 8520 fluorescence intensity (a.u.)
TCTTTTACACTTCATTTATTTTTTCATGCACCAAGGCTTACGGAGTCACCTAGTGCAG | 9810 fluorescence intensity (a.u.)
TTTCCACCGTTTGGCGTTTGGGTAGGGTTGGGATGGGATGCGGAGTCACCTAGTGCAG | 17200 fluorescence intensity (a.u.)
CTATATATAAACGAGCACATCTCGTCGTCCCTCGCCATTCCGGAGTCACCTAGTGCAG | 10400 fluorescence intensity (a.u.)
GGGGTAATTTCTCTGTGTTTTGAGTTGAGGGAGATAATTCCGGAGTCACCTAGTGCAG | 16900 fluorescence intensity (a.u.)
GGGCCCCAGTCAGGGTGCGGGGCCACGGAGGGGTCGGGGACGGAGTCACCTAGTGCAG | 9260 fluorescence intensity (a.u.)
TTTCTTGATTAGGGTTTGAATTCATATTACTAACTTTCCTCGGAGTCACCTAGTGCAG | 8450 fluorescence intensity (a.u.)
AAATATCAACCACATGCTCCTACTTCTATGGAAATTGATTCGGAGTCACCTAGTGCAG | 10400 fluorescence intensity (a.u.)
TTCTTTTGTTGTCCAATTCATTTCCATTTCTTGCCGTTTTCGGAGTCACCTAGTGCAG | 8320 fluorescence intensity (a.u.)
TTCTTTTTTTGTGGGGAGAGGCGGGCTGTTTTTTTCTTGCCGGAGTCACCTAGTGCAG | 15900 fluorescence intensity (a.u.)
TGTGAGGTGGGGTCGGGGTGGAAGTGGGTGAGGAGGGGTGCGGAGTCACCTAGTGCAG | 21700 fluorescence intensity (a.u.)
CGTGGGCCCCACCCGTGCCAGCTCACCTCATCCCCACCACCGGAGTCACCTAGTGCAG | 8940 fluorescence intensity (a.u.)
GGGGAAGGAGAAGAGGAAGGAGAGGGGAGGAGGAGGAGGGCGGAGTCACCTAGTGCAG | 8870 fluorescence intensity (a.u.)
GCTGCCCCTTGTACTTACTTCTATCATCTTTCTTCCCACACGGAGTCACCTAGTGCAG | 8880 fluorescence intensity (a.u.)
CCTCCGTTTCTAAATATTTAACGCCATTGACTTTTTAGCACGGAGTCACCTAGTGCAG | 9160 fluorescence intensity (a.u.)
